These results are taken from PubChem BioAssay (EPA / NIEHS).

The source made the active and inactive calls. How the source made its calls: active means hit-call score of the fitted dose curve at least 0.9, where 1 is the maximum; inactive means score below 0.9.

The target of this test is Hypoxia-inducible factor 1-alpha (Homo sapiens) (UniProt Q16665). Description: ATG_HIF1a_CIS: Attagene CIS-FACTORIAL HepG2 Assay for human Hypoxia Inducible Factor 1 (HIF1A) (AID 2282951). As to conditions: HepG2 Attagene cis-factorial HIF1a reporter transcription; actives raise or lower the signal. The protocol: ATG_CIS is a cell-based, multiplexed-readout assay that uses HepG2, a human liver cell line, with measurements taken at 24 hours after chemical dosing in a 24-well plate.ATG_HIF1a_CIS is one of 52 assay component(s) measured or calculated from the ATG_CIS assay. It is designed to make measurements of mRNA induction, a form of inducible reporter, as detected with fluorescence intensity signals by Reverse transcription polymerase chain reaction (RT-PCR) and Capillary electrophoresis technology.Data from the assay component ATG_HIF1a_CIS was analyzed into 1 assay endpoint. This assay endpoint, ATG_HIF1a_CIS, was analyzed with bidirectional fitting relative to DMSO as the negative control and baseline of activity. Using a type of inducible reporter, measures of mRNA for gain or loss-of-signal activity can be used to understand the reporter gene at the transcription factor-level as they relate to the gene HIF1A. Furthermore, this assay endpoint can be referred to as a primary readout, because this assay has produced multiple assay endpoints where this one serves a reporter gene function. To generalize the intended target to other relatable targets, this assay endpoint is annotated to the dna binding intended target family, where the subfamily is basic helix-loop-helix protein.
Sequence of Hypoxia-inducible factor 1-alpha (Homo sapiens) (Q16665 whole entry, looked up): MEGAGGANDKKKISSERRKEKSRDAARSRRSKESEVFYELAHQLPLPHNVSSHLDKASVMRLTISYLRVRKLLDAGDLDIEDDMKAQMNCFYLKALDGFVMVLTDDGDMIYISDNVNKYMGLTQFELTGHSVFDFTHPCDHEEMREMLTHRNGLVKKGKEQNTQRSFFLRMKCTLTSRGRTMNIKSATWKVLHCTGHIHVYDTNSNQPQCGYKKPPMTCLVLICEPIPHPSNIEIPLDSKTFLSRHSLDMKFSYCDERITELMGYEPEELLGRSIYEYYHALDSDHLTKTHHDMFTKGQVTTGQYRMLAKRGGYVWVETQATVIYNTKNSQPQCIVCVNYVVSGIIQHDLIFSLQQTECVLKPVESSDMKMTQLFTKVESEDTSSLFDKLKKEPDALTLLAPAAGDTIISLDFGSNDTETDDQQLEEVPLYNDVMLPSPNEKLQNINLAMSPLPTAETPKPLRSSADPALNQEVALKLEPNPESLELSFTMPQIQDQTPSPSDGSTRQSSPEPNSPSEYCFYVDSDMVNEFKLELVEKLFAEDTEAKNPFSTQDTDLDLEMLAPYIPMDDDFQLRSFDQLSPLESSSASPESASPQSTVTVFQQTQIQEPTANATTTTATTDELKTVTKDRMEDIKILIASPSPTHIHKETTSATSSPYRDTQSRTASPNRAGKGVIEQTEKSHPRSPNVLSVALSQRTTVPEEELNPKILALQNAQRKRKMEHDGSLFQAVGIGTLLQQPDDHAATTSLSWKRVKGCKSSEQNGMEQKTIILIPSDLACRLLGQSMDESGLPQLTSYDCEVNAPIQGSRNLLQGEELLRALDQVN
Human liver HepG2 cells are transiently transfected with multiple reporter transcription units (MRTUs) in 6-well plates using FuGene 6 reagent (Roche; 3 ml FuGene/1 mg DNA). The MRTU constructs are regulated by a cis-regulating element (promoter). […] A major difference between the CIS and TRANS system is that in CIS activities of endogenous TFs are measured, whereas the TRANS assay evaluates changes in activities of exogenous, chimeric NR-Gal4 proteins. […] At the end of 24 hour incubation, total RNA was isolated using TriZol reagent (Invitrogen). The isolated RNA is then reverse-transcribed using oligo(dT) primer and Mo-MLV reverse transcriptase (Invitrogen) with DNAse I (Ambion) treatment for 30 min. The one-tenth of the produced cDNA was amplified by PCR using Taq DNA polymerase (Invitrogen) and two reporter sequence-specific primers. The PCR products were fluorescently labeled by primer extension with 6-arboxyfluorescein (6-FAM) 5'-labeled reporter sequence-specific primer (2 min at 95 C, 20 s at 68 C and 10 min at 72 C) and these products were digested with 5U of HpaI (New England Biolabs) for 2h at 37 C. The fragments were purified using Qiaquick PCR columns (Qiagen), analyzed on an ABI 3130xL genetic analyzer (Applied Biosystems) with peak positions identified by using a set of X-rhodamine (ROX)-labeled MapMarker1000 molecular weight standards (BioVentures). The raw capillary electrophoresis data was processed using Attagraph software (Attagene).
Take `O=C(CS)OCCOC(=O)CS`: the compound was classed as inactive.
The same measure, in the same setting: to `CCCC[P+](CCCC)(CCCC)CCCC` belongs “inactive”; to `CSc1c(Cl)c(Cl)c(Cl)c(Cl)c1Cl`, “inactive”.
The same measure, in the same setting: then `CCCCCCCCc1ccc(S(=O)(=O)O)cc1`, with “inactive”; and `Cc1cc(CCC(=O)OCCOCCOCCOC(=O)CCc2cc(C)c(O)c(C(C)(C)C)c2)cc(C(C)(C)C)c1O`, with “inactive”; and `C=C(C)C1CC=C(C)C(=O)C1` (stereo not given), with “inactive”.
Same read-out and setting: then `CC(=O)c1c(C)c([N+](=O)[O-])c(C(C)(C)C)c([N+](=O)[O-])c1C`, with “inactive”; and `Nc1ccc2cc(S(=O)(=O)O)cc(O)c2c1N=Nc1ccccc1C(F)(F)F`, with “inactive”; and `Nc1c(S(=O)(=O)O)cc(Br)c2c1C(=O)c1ccccc1C2=O`, with “inactive”.
`O=C1OC(=O)c2c(Br)c(Br)c(Br)c(Br)c21`: the call was inactive.
Same read-out and setting: to `COC(=O)c1ccc(OC)cc1` belongs “inactive”.
The same measure, in the same setting: then `CCCCCCCC(=O)OCCCCCC`, with “inactive”; and `O=C(O)CNc1ccccc1`, with “inactive”; and `Nc1ccn([C@H]2CS[C@@H](CO)O2)c(=O)n1`, with “inactive”.
The same measure, in the same setting: then `CCCCCCCCCCCCCCCC(=O)OC/C=C(C)/C=C/C=C(C)/C=C/C1=C(C)CCCC1(C)C`, with “inactive”; and `COc1ccccc1[N+](=O)[O-]`, with “inactive”.
Turning to `CC=Cc1ccc(OCC)c(O)c1`, the outcome was inactive.
On the same count and under the same terms, to `COCCOCCOCCO` belongs “inactive”; to `O=C(O)CCCCCCCCCCCC(=O)O`, “inactive”.
Still for that read-out and setting: then `CN(c1nccc(=O)[nH]1)C1CCN(c2nc3ccccc3n2Cc2ccc(F)cc2)CC1`, with “inactive”; and `CCC(=O)OCCOc1ccccc1`, with “inactive”.
The same measure, in the same setting: then `CC(O)C1CCCCC1` (stereo not given), with “inactive”; and `Cc1ccc2c(c1)C(=O)OC2=O`, with “inactive”.
As for `CCCCCCCCCCCC(=O)OCC(O)CO` (stereo not given), the call was inactive.
Same read-out and setting: to `CC(=O)Nc1ccc(C(=O)CCl)cc1` belongs “inactive”.
Take `CCCC(=O)c1ccccc1`: the call was inactive.
Broadly, the AC50 is the concentration at which the activity in the assay is half-maximal. As for `Oc1ccc2cc(SSc3ccc4cc(O)ccc4c3)ccc2c1`, the half-maximal activity concentration (AC50) was 30.6 µM (active).
Consider `CCCC(C)=O`, for which the result was inactive.
As for `CC(Oc1cc(Cl)ccc1Cl)C(=O)O` (stereo not given), the outcome was inactive.
Same read-out and setting: to `Cc1ncc[nH]1` belongs “inactive”; to `COC(=O)c1cccnc1`, “inactive”.
On to `CC1(C)COCN1`, for which the compound was called inactive.
Still for that read-out and setting: then `CCCSc1ccc2nc(NC(=O)OC)[nH]c2c1`, with “inactive”; and `C=Cc1ccncc1`, with “inactive”; and `CCCCCCCCCC(=O)OC`, with “inactive”.
Still for that read-out and setting: to `CCCOCCO` belongs “inactive”; to `C[C@H]1C[C@@H](O)CC(C)(C)C1`, “inactive”; to `FC(F)(F)COCC(F)(F)F`, “inactive”.
Same read-out and setting: then `C=CCCC(=O)/C=C/C1C(C)=CCCC1(C)C` (stereo not given), with “inactive”; and `CCOCCOCCOCC`, with “inactive”.
